Test system: VDR:RXRa (NR concentration 270 nM, RXRa partner concentration 90 nM)
Assay: PBM binding z-score (relative to random genomic background probes); higher = stronger binding; sequences stand for … in GC…GCGATTGACAGCGTAGAATGAAGG
Method: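 Protein-binding microarray (Agilent 4x180K custom design, double-stranded 60-nt probes: 5' GC cap, 34-nt variable region, 24-nt constant primer region; full probe sequence given). Purified or IVT nuclear receptor:RXRα heterodimers (3:1 NR:RXRα, mostly 270:90 nM) or homodimers were incubated for 1 h in PBS with 2% milk and no ligand, then detected with Alexa488 antibodies. Fluorescence from o1-orientation probes (~5 replicates averaged) was converted to z-scores against 500 random hg19 background probes. Variable regions are seed direct-repeat (DR0–DR5) sites, all their single-nucleotide variants and half-site ablations.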

Going from GCTAGCAGGCCAGTTGGGTCACTCAATGACGGGC to CGAACTAGGTCAAGGACGGTGAATCTCCGCACGC, the PBM binding z-score rises from -0.00125 to 1.14.

Going from CCGACTGGGCCAAAGGTCATTGATTCCAATGCTC to ACAGACAGGGGAGTGAAGGTAACTCAGCTGGACG, the PBM binding z-score falls from 4.58 to -0.347.

First: TGTCAAAGTTCATAGGTAACGTAAGTATCCACAC
Second: ACTCGGAGGAGAAAGGTCAGAGCTACGCCAGTGA
The PBM binding z-score of the first is higher: 4.67 for the first, 2.16 for the second.

Compared with AGTCAAAGTCCAGGACGAGGTAACGTAAAGCACG, TGAATGAGGTTATAAGATCAGGTAACGTTGCAAA is higher in PBM binding z-score: -0.202 for the first, 1.14 for the second.

Going from ATCTCTAGGGAAAAGTTCAGTGAATCCCGAGGAT to CCGACTGGTGCAGAAAGGTTACCATACCATCCGG, the PBM binding z-score rises from 0.557 to 0.685.

First: TAGCCTAGGTCAGATCGGGCCAGTTTACGCTATA
Second: TTACCAAGGTGAAGGTCGTTGGTCCCTCTGTAGA
The PBM binding z-score of the first is lower: 0.663 for the first, 0.994 for the second.

Compared with GCTAGTTGGTCAGTAAAAGGACACACACCGGTCG, ATATGTAGGTTACAACCGGGTCATTCAGGCTATG is higher in PBM binding z-score: -0.213 for the first, 4.56 for the second.

First: CTCGAAAGGTCGTGCTCAGTTGAGTATACCAAAC
Second: CCTAGCAGGCCAGGGTCACTCAAGCATTTCGCTT
The PBM binding z-score of the first is higher: 3.59 for the first, 2.48 for the second.

First: CAAACTAGTTCAAAGGTCAAAGTCGAGCCAACCA
Second: CCTTACGGGTCACTCCAGTTTATAGCATCGGAGT
The PBM binding z-score of the first is higher: 6.02 for the first, 5.1 for the second.

Compared with CCTACTGGGCCAAAGGTCATTGTTTCCAATGCTC, GCTGCTAGGTCCGGTTGGTCAGCTAACGGGTACG is lower in PBM binding z-score: 4.11 for the first, -0.965 for the second.

Compared with CAAACTAGGTCACGAATGGTCAAAGTCGAATGAC, CAAACTAGGTCAAGAGGTCAATGTCCGCTTCCCG is higher in PBM binding z-score: 3.05 for the first, 5.64 for the second.

Going from ATCTCTAGGTAAAGTTCAGTGTAAGATCGATAGA to GCTATTAGTGGAAAGGGCAACCGAATGATTCTCG, the PBM binding z-score falls from 2.12 to 0.104.

Compared with CCTACTGGGCCATCACGTCATTGATATCAACGTT, TCTGCTAGGTGAACGATGGTCAGCTAATCTGCTA is lower in PBM binding z-score: -0.314 for the first, -0.621 for the second.

Compared with AGAATGAGTTTATTAAGATCAGGGAATTGCGGTC, TCTGCTAGGTCAGTTGGTAAGCTAACGAGCTGCC is lower in PBM binding z-score: 2.08 for the first, -0.00155 for the second.

First: AATACAGGGTTACTAGGCCAGAGTAGGTACGAAT
Second: ATCGAAAGGTCGACGAGCTGAGTATACACCGTTT
The PBM binding z-score of the first is lower: 0.824 for the first, 2.15 for the second.

Going from CGTCAAAGTTCAACTAAGGAAACGTAAAGCACGC to AGAATGAGGTTATTTAGATCAGGGAATTGCGGTC, the PBM binding z-score falls from 4.16 to 1.88.

First: CCTCGGAGGACAGAACGTCAGAGCTGTCCGCTTT
Second: TCGAATAGGTTAGTCGGGGCATTCAGCCAACATA
The PBM binding z-score of the first is lower: -0.754 for the first, 3.04 for the second.

Compared with GGAACGAGGGCAAGTTGTTAGCAGAGTTTGATGG, TCATATGGGTAAAAGGTGAAAGTCGGTGTGGTAA is higher in PBM binding z-score: 0.88 for the first, 1.34 for the second.

Compared with CTAACTAGGTCAAGGACAGTGAATCTCCGCACGC, TCAGACAGGTGAAGCTAACTCAGGTACGCAGTCG is lower in PBM binding z-score: 1.3 for the first, 0.334 for the second.

First: CAAACTGGGTCAAGAGGTCAAAGTCCGCTTCCCG
Second: ATCGAAAGGTCGAAGGTGAGTGTACCCACCCGAA
The PBM binding z-score of the first is higher: 6.19 for the first, 3.05 for the second.
